We go through one compound from PubChem BioAssay AID540351 (The Scripps Research Institute Molecular Screening Center, 2011).

A number with no mark means an inactive call. The rule behind the calls is not given here.

The assay has as its system Rolipram. In words: off-target receptor, channel and CYP panel, profiling panel, selectivity assay for S1P3 agonist project, biochemical, Ricerca HitProfilingScreen, CYP450 (AID 540351). The settings on record: Ricerca receptor/enzyme binding panel plus CYP450, at 30 µM, stronger effect = higher value.

The inhibition is the change of the read-out against control, counted positive when it falls. `O=C(c1cc(C2CC2)on1)N(C1CCCCC1)C1CCCCC1`: the inhibition was 18%.
